PubChem BioAssay (NCATS)
Values without a mark were called inactive. Results filed as inconclusive are left out. Active and inactive are the calls of the source. Unless noted, calls follow the shape of the dose curve; as a rule, active = well fitted curve in the direction sought with a large enough effect; inconclusive = small, poorly fitted or top-dose-only effect, or another doubt; inactive = no such curve, though single readings can be large; an effect the other way counts as inactive or inconclusive.

Tests used:
[1] = molecular target: Lysosomal acid glucosylceramidase (Homo sapiens) (UniProt P04062); test: Glucocerebrosidase-p2 (AID 348; in the data active = potency below about 10 µM; also: potency is read from the fitted curve at half-maximal effect); conditions: purified GBA, blue fluorogenic substrate, 40 min
Lysosomal acid glucosylceramidase (Homo sapiens), sequence (P04062 whole entry, looked up): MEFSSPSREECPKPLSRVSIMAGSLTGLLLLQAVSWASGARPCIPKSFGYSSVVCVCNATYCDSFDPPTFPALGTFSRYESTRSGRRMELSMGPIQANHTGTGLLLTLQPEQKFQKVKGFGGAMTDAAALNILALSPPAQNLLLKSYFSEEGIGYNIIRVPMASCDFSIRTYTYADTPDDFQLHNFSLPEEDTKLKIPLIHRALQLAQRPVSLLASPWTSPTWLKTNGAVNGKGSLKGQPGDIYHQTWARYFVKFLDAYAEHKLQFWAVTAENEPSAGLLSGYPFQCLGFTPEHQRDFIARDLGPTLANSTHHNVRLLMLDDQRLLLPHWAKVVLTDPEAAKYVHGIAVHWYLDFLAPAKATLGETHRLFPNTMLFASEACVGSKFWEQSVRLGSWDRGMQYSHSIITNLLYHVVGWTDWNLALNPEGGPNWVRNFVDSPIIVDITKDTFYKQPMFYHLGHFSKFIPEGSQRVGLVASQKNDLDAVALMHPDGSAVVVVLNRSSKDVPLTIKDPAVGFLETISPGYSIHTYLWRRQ
Summary of the method: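 Normal human glucocerebrosidase (0.2 nM) with blue fluorogenic substrate (80 uM final) in citrate/phosphate pH 5.9 with 10mM sodium taurocholate, 0.01% tween-20; 40 min RT, NaOH/glycine stop; fluorescence Ex 365/Em 440; AC50 from a titration from 0.6 nM upwards.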

[2] = AP1 Signaling Pathway (AID 357; active = well fitted curve in either direction with a large enough effect, not every such curve was filed as active;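 also: ME-180 reporter cells stimulated with EGF at its EC50 level; % is scaled to controls: 0 for no effect and ±100 for the full control effect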); conditions: ME-180 AP-1-bla reporter, EGF-induced, beta-lactamase ratio, 5 h; at 7.69 µM (top of the series) unless noted
Summary of the method: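 First, ME-180 AP-1-bla cells were cultured overnight at 37 °C in low-serum Opti-MEM. Next, titrated compounds with EC50 EGF were incubated 5 hours. Finally, CCF4 was added for 2.5 hours and the 460/530 nm ratio recorded.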

[3] = molecular target: Cytochrome P450 1A2 (Homo sapiens) (UniProt P05177); test: p450-cyp1a2 (AID 410; calls by dose curve; also: potency is read from the fitted curve at half-maximal effect); conditions: recombinant CYP1A2, luciferin-ME demethylation, luminescence; series mostly up to 57 µM
Cytochrome P450 1A2 (Homo sapiens), sequence (P05177 whole entry, looked up): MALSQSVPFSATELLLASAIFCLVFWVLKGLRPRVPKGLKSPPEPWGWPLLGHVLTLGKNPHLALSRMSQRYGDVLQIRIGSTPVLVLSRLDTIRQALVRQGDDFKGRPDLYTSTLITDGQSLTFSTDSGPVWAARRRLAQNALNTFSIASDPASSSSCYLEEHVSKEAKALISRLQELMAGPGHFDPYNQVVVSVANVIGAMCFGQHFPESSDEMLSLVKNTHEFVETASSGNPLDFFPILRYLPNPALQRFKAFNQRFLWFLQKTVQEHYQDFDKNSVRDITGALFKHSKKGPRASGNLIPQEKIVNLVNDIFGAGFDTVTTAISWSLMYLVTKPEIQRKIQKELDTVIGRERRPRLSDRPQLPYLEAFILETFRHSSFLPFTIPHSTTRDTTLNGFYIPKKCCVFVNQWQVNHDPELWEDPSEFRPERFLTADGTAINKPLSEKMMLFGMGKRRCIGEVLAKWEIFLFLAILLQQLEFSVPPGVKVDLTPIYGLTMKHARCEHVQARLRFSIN
Summary of the method: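 Luminescent demethylation readout: Luciferin-ME (100uM, equal to Km) turned over by 20nM CYP1A2 for 60 min at room temperature after NADPH regeneration addition, following 10 min compound preincubation. Normalization used 57 uM furafylline as full inhibition.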

[4] = NFAT Signaling Pathway (AID 444; active = well fitted curve in either direction with a large enough effect, not every such curve was filed as active;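 also: carbachol stimulus at about its EC50 of 1 µM final; % is scaled to controls: 0 for no effect and ±100 for the full control effect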); conditions: Jurkat NFAT-bla M1, carbachol, beta-lactamase ratio, 5 h; at 7.69 µM (top of the series) unless noted
Summary of the method: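 Jurkat cells with NFAT-driven β-lactamase reporter and co-expressed M1 receptor, stimulated with carbachol (final 1 uM, ~EC50), compound titration, 5 h at 37 °C. CCF4 loaded 1 h at RT; 460/530 nm ratio gave %activity and AC50.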

[5] = Stat Signaling Pathway (AID 446; active = well fitted curve in either direction with a large enough effect, not every such curve was filed as active;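 also: ME-180 cervical cancer cells given 40 pM IL-6 alongside compound; SIE-controlled beta-lactamase reporter measured as 460/530 nm FRET emission ratio; % is scaled to controls: 0 for no effect and ±100 for the full control effect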); conditions: ME-180 (cervical carcinoma) SIE beta-lactamase reporter, IL-6 stimulated, 5 h; at 7.69 µM (top of the series) unless noted
Summary of the method: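 Overnight-plated ME-180 cells bearing a STAT Inducible Element beta-lactamase reporter; 5 h co-exposure to compound and 40 pM IL-6; values normalized to 300 pM IL-6 and 125 nM JAK inhibitor controls.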

[6] = molecular target: Glucocorticoid receptor (Homo sapiens) (UniProt P04150); test: GR-GFP Redistribution (AID 450;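 active = compounds whose dose series gives a full or clear partial fitted curve of increased nuclear translocation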; also: potency is read from the fitted curve at half-maximal effect); conditions: U2OS GR-GFP nuclear translocation, laser cytometry, 2 h
Glucocorticoid receptor (Homo sapiens), sequence (P04150 whole entry, looked up, the tested form may be a part): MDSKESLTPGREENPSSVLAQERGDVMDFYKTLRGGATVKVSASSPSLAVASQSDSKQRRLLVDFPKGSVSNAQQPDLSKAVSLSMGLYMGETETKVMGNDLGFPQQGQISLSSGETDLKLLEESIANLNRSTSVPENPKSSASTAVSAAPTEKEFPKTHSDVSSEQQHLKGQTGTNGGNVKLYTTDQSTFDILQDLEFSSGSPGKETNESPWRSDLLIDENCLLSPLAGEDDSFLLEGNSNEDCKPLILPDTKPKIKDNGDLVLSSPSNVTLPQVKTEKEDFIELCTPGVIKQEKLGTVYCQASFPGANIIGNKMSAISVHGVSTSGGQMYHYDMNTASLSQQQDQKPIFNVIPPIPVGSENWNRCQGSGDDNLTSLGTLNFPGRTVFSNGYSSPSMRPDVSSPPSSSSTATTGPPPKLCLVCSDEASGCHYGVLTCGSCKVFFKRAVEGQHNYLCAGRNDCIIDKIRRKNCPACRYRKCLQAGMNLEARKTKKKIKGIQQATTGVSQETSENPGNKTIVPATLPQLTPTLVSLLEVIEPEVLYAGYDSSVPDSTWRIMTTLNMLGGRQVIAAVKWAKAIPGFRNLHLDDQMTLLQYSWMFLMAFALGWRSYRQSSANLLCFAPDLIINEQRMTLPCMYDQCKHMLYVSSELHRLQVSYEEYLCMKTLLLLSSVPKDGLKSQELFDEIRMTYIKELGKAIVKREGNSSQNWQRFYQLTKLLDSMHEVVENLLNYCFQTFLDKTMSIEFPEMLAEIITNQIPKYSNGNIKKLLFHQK

[7] = molecular target: Glucocorticoid receptor (Homo sapiens) (UniProt P04150); test: GR-EFC Redistribution (AID 451; calls by dose curve; also: potency is read from the fitted curve at half-maximal effect); conditions: CHO-K1 GR-EFC translocation, beta-gal luminescence, 2 h
Summary of the method: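 CHO-K1 cells expressing nuclear EA and GR-ED fragments of b-gal; compounds titrated up to 46 uM final, 2 h at 37 C. GR nuclear translocation read as complemented b-gal luminescence after 1 h RT detection.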

[8] = molecular target: Mitogen-activated protein kinase 10 (Mus musculus) (UniProt Q61831); test: JNK3 AlphaScreen Assay (AID 530; active = well fitted curve in either direction with a large enough effect, not every such curve was filed as active;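 also: kinase came from lysate of stimulated human HepG2 cells; signal reports phosphorylation of biotinylated GST-cJun 1-79 at Ser73 with 10 µM ATP; % is scaled to controls: 0 for no effect and ±100 for the full control effect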); conditions: JNK3 lysate, c-Jun phosphorylation; series mostly up to 57.1 µM
Summary of the method: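 Activity was read by AlphaScreen after JNK3-containing HepG2 lysate (cytokine pre-activated) phosphorylated biotinylated GST-cJun with 10 uM ATP at room temperature. Phospho-Ser73 cJun antibody with Protein-A acceptor beads provided detection.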

[9] = molecular target: 3',5'-cyclic-AMP phosphodiesterase 4B (Homo sapiens) (UniProt Q07343); test: qHTS Assay for Inhibitors of PDE-IV (AID 607; active = well fitted activation curve with a large enough effect in the main read-out, with a control signal flat, not every such curve was filed as active; also: % of control where 0% means no effect); conditions: HEK293 ACTOne CNG channel cells, membrane potential fluorescence; series mostly up to 22.9 µM
3',5'-cyclic-AMP phosphodiesterase 4B (Homo sapiens), sequence (Q07343 whole entry, looked up): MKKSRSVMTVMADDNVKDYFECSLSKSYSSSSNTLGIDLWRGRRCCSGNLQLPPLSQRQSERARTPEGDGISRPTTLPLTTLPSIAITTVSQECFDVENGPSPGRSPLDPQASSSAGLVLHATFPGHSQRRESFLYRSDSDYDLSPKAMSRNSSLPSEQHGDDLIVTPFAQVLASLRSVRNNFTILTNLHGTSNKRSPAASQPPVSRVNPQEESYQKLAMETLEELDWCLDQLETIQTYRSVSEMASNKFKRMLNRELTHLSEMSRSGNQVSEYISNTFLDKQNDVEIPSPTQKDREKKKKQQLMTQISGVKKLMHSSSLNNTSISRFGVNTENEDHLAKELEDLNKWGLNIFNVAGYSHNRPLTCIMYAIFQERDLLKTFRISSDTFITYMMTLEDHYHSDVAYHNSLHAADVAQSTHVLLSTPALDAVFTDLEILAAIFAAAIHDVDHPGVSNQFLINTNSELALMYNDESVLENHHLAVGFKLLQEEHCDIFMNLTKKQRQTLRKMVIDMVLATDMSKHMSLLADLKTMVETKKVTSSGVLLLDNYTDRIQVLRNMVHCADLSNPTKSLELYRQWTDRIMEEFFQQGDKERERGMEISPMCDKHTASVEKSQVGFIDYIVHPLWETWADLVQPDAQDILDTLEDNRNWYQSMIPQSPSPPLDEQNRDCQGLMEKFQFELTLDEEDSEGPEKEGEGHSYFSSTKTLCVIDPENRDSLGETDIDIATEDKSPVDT
Summary of the method: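 Live HEK293 cells with a modified cyclic nucleotide-gated (CNG) channel report intracellular cAMP via membrane-potential dye fluorescence (ex 535/em 590 nm). Endogenous PDE-IV was targeted. Compounds were tested at up to 22.9 uM final; RO 20-1724 100 uM served as control.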

[10] = molecular target: Dual specificity protein kinase CLK4 (Homo sapiens) (UniProt Q9HAZ1); test: qHTS Assay for Inhibitors of CDC-like Kinase 4 (Kinase-Glo Assay) (AID 1770); conditions: recombinant Clk4, Kinase-Glo ATP depletion luminescence; series mostly up to 66.7 µM; also: nearly all actives have a fitted effect of over 65% in size; also: potency is read from the fitted curve at half-maximal effect
Dual specificity protein kinase CLK4 (Homo sapiens), sequence (Q9HAZ1 whole entry, looked up): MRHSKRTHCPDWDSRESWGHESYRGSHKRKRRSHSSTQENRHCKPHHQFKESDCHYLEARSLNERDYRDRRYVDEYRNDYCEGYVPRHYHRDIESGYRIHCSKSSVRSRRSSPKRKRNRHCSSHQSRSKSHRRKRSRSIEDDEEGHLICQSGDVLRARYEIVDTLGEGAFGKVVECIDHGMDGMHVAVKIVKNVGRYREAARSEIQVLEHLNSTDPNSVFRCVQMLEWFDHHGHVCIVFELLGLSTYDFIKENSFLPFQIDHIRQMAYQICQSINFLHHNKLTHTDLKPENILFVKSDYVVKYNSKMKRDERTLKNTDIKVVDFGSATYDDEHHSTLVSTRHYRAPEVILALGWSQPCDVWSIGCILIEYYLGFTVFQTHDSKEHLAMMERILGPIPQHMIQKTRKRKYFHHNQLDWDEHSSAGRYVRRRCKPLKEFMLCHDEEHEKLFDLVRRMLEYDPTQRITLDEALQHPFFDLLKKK
Summary of the method: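 Recombinant human Clk4 (25 nM) phosphorylated RS repeat peptide (100 uM) with 1 uM ATP in Tris pH 7.5/MgCl2/EGTA/DTT/Triton buffer for 4.5 h at room temperature. Residual ATP was quantified by Kinase-Glo luciferase luminescence.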

[11] = molecular target: Dual specificity protein kinase CLK4 (Homo sapiens) (UniProt Q9HAZ1); test: qHTS Assay for Inhibitors of CDC-like Kinase 4 (ADP-Glo Assay) (AID 1771); conditions: recombinant CLK4, ADP-Glo luminescence; series mostly up to 80 µM; also: nearly all actives have a fitted effect of over 70% in size; also: potency is read from the fitted curve at half-maximal effect
Summary of the method: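 ADP production was read by ADP-Glo luminescence after residual ATP depletion, following 1 h room-temperature reaction of 25 nM Clk4, 1 uM ATP and 100 uM RS peptide with MgCl2, EGTA, DTT and Triton X-100.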

[12] = molecular target: Dual specificity protein kinase CLK4 (Homo sapiens) (UniProt Q9HAZ1); test: qHTS Assay for Inhibitors of CDC-like Kinase 4 (ADP-FP Assay) (AID 1795); conditions: Transcreener ADP fluorescence polarization; series mostly up to 50 µM; also: nearly all actives have a fitted effect of over 60% in size; also: potency is read from the fitted curve at half-maximal effect
Summary of the method: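 Recombinant human Clk4 (6.25 nM) phosphorylated RS repeat peptide (100 uM) with 1 uM ATP in Tris pH 7.5/MgCl2/EGTA/DTT/Triton buffer for one hour. ADP was quantified by Transcreener competitive fluorescence polarization against an ADP calibration curve.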

[13] = molecular target: Ubiquitin carboxyl-terminal hydrolase 1 (Homo sapiens) (UniProt O94782); test: Inhibitors of USP1/UAF1: Pilot qHTS (AID 504865); conditions: purified USP1/UAF1, Ub-rhodamine cleavage fluorescence; series mostly up to 54.9 µM;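 also: rhodamine fluorescence freed from ubiquitin-rhodamine substrate followed over time; top concentration of the series differs between compounds; % is scaled to controls: 0 for no effect and ±100 for the full control effect; nearly all actives have a fitted effect of over 35% in size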
Ubiquitin carboxyl-terminal hydrolase 1 (Homo sapiens), sequence (O94782 whole entry, looked up): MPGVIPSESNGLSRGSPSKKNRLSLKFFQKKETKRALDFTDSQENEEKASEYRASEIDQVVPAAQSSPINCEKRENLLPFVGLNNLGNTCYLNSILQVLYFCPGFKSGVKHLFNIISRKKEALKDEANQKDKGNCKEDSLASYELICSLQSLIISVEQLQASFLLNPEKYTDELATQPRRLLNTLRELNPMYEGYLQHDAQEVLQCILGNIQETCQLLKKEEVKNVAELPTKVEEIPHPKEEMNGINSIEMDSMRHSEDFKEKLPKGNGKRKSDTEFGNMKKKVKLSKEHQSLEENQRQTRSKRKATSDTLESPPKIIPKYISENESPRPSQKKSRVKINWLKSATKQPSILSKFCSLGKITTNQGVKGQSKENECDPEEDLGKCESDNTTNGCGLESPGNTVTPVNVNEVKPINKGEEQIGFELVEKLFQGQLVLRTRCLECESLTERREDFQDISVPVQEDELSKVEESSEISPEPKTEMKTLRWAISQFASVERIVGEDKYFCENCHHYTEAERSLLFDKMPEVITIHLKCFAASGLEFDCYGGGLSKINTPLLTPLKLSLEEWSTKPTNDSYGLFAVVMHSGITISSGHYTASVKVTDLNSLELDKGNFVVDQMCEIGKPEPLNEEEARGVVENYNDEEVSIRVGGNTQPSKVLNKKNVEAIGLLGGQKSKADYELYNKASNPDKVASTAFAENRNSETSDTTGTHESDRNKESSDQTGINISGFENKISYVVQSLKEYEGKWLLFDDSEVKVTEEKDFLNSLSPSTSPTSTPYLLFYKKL
Summary of the method: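 USP1/UAF1 complex (1nM) preincubated with compound 15 min at room temperature, then Ub-Rho substrate (150nM final) added. Fluorescence read kinetically at 480/540 nm, 6 reads every 60 seconds. Buffer: 50mM HEPES pH 7.8, 0.5mM EDTA, 0.1 mg/ml BSA, 1mM TCEP, 0.01% Tween-20.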

[14] = Primary qHTS for small molecule stabilizers of the endoplasmic reticulum resident proteome: Secreted ER Calcium Modulated Protein (SERCaMP) assay (AID 1508630); conditions: SH-SY5Y GLuc-SERCaMP (Gaussia luciferase released on ER calcium loss) secretion, thapsigargin, luminescence; series mostly up to 38.4 µM; also: % is scaled to controls: 0 for no effect and ±100 for the full control effect
Summary of the method: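 The SH-SY5Y reporter protocol was run at 3 concentrations up to 38.3 uM (primary) or 11 concentrations (follow-up): 16 h compound, 100 nM thapsigargin for 4 h, then extracellular luciferase luminescence.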

[15] = molecular target: Cytochrome P450 3A4 (Homo sapiens) (UniProt P08684); test: qHTS Assay for Activators of Cytochrome P450 3A4 (AID 885); conditions: recombinant CYP3A4, Luciferin-PPXE luminescence, 60 min; series mostly up to 57.1 µM; also: nearly all actives have a fitted effect of over 65% in size; also: potency is read from the fitted curve at half-maximal effect
Cytochrome P450 3A4 (Homo sapiens), sequence (P08684 whole entry, looked up): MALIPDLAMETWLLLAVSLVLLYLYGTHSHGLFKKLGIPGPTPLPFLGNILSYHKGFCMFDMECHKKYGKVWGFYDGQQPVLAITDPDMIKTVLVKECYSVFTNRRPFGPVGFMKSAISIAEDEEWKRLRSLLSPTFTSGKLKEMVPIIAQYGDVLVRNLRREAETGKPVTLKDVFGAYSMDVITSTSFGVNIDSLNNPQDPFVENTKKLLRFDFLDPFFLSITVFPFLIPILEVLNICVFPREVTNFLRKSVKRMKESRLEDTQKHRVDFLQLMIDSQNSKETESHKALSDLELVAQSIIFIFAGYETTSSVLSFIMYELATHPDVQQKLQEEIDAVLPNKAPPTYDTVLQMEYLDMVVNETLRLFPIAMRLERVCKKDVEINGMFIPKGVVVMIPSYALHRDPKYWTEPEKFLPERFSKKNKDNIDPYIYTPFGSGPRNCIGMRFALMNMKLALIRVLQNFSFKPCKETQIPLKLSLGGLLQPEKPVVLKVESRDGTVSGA
Summary of the method: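 Using 20nM recombinant human CYP3A4 in potassium phosphate (200mM), substrate Luciferin-PPXE at 25uM, luminescent luciferin detection followed a 60-min RT NADPH reaction; data scaled to 57 uM ketoconazole.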

Row | SMILES | Potency [1] [µM] | activity change, negative = inhibition [2] [%] | Potency [3] | activity change, negative = inhibition [4] [%] | activity, negative = inhibition [5] [%] | Potency [6] [µM] | Potency [7] [µM] | Potency [8] | Potency [9] | Potency [10] | Potency [11] | Potency [12] | Potency [13] | outcome [14] | Potency [15]
1 | O=c1c(-c2ccccc2)nc2cnc(Oc3cccc(Cl)c3)nc2n1C1CC1 | > 11.4 | -15.1 | 1.58 µM (active) | 10.9 | -5.81 | > 9.22 | > 46 | inactive | inactive | inactive | inactive | inactive | inactive | inactive | 
2 | Cn1c(=O)c(-c2ccc(Cl)cc2)nc2cnc(OCc3ccccc3)nc21 | > 11.4 | -12.6 | 0.794 µM (active) | -7.07 | -4.02 | > 9.22 | > 46 | inactive | inactive | inactive | inactive | inactive | inactive | inactive | 
3 | Cc1cccc(CNc2ncncc2-c2cccnc2)c1 | > 11.4 | 11.8 | 0.794 µM (active) | 12 | 10.4 | > 46 | > 46 | inactive | inactive | inactive | inactive | inactive | inactive | inactive | inactive
4 | Cc1cnc(CNc2cc(-c3ccccc3C(F)(F)F)ncn2)cn1 | > 11.4 | 3.5 | 25.1 µM (active) | 10.7 | 8.02 | > 46 | > 46 | inactive | inactive | inactive | inactive | inactive | inactive | inactive | 6.31 µM (active)
5 | CN(C)c1ncc2nc(-c3ccc(Cl)cc3)c(=O)n(C[C@H]3CCCO3)c2n1 | > 11.4 | 9.11 | 3.98 µM (active) | 21.9 | 11.6 | > 9.22 | > 46 | inactive | inactive | inactive | inactive | inactive | inactive | inactive | 
6 | FC(F)(F)c1ccccc1-c1cncnc1NCc1cccnc1 | > 11.4 | -13.4 | 20 µM (active) | -6.58 | -1.05 | > 46 | > 46 | inactive | inactive | inactive | inactive | inactive | inactive | inactive | inactive
7 | COc1ccc(CNc2cc(-c3cccnc3)ncn2)c(OC)c1 | > 11.4 | -14.6 | 1.26 µM (active) | 10.5 | 2.95 | > 46 | > 46 | inactive | inactive | 8.91 µM (active) | 8.91 µM (active) | 10 µM (active) | inactive | inactive | 
8 | Cn1cc(-c2nc3cnc(Oc4ccccc4)nc3n(Cc3cccs3)c2=O)c2ccccc21 | > 11.4 | 7.68 | 3.16 µM (active) | 23.5 | 11 | > 9.22 | > 46 | inactive | inactive | inactive | inactive | inactive | inactive | inactive | 
9 | Cn1c(=O)c(-c2ccc(F)c(F)c2)nc2cncnc21 | > 11.4 | 10 | 0.158 µM (active) | -5.02 | -7.37 | > 9.22 | > 46 | inactive | inactive | inactive | inactive | inactive | inactive | inactive | inactive
10 | Cc1ccccc1-c1cncnc1NCc1cccnc1 | > 11.4 | -2.76 | 15.8 µM (active) | -14.1 | 4.91 | > 46 | > 46 | inactive | inactive | inactive | inactive | inactive | inactive | inactive | inactive
11 | COc1ccc(-n2c(=O)c(CCc3ccccc3)nc3cncnc32)cc1 | > 11.4 | -15.2 | 25.1 µM (active) | -3.92 | -3.17 | > 9.22 | > 46 | inactive |  | inactive | inactive | inactive | inactive | inactive | 
12 | CNc1ncncc1-c1ccccc1C | > 11.4 | 7.16 | 12.6 µM (active) | 9.64 | 2.49 | > 46 | > 46 | inactive | inactive | inactive | inactive | inactive | inactive | inactive | inactive
